Reference: PubChem BioAssay
Results with a measured potency or affinity are listed apart. Inconclusive results are not listed. The source made the active and inactive calls. Unless noted, the rule behind the calls is not given here.

What was measured:
[1] = RMG-1 ovarian cancer cell viability loss – cherry-pick, dose response (AID 687029;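 active = signal drop whose fitted half-maximal concentration is at most twice the top valid dose, in every test run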;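 note: cells exposed to compound for 96 hours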)
[2] = IOSE-T80 viability loss, PAX8-independent line – cell-based, cherry-pick, selectivity assay for PAX8 inhibitor project, dose response (AID 687032;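 active = fitted half-maximal concentration for viability loss no higher than twice the top valid dose, in every repeat run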;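 note: cells exposed to compound for 96 h before reading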)
[3] = CMV-driven luciferase expression suppression in HEK293 – cell-based, luminescence, dry powder, counter-screen for Pax8 inhibitor project, dose response (AID 743020;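 active = signal-lowering compounds whose fitted half-maximal concentration is at or below twice the top tested dose in every run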;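 note: HEK293 cells stably expressing the CMV luciferase reporter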)
[4] = general cell-killing toxicity readout – plate reader, dry powder samples, cytotoxicity control for PAX8 inhibitor project, dose response (AID 743021)
[5] = IGROV1 cell killing – plate reader, dry powder samples, PAX8 inhibitor project, dose response (AID 743043);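 note: more negative means fewer viable cells or more cytotoxicity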
[6] = toxicity toward immortalized ovarian surface epithelium – cell-based, plate reader, dry powder samples, cytotoxicity control for PAX8 inhibitor project, dose response (AID 743045);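 note: more negative values mean more cell killing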
[7] = A2780 cell killing – plate reader, dry powder samples, cytotoxicity control, dose response (AID 743046)
[8] = OVCAR8 cell viability loss – plate reader, dry powder samples, PAX8 project, dose response (AID 743197)

Measured: outcome

COc1ccccc1-c1ccc2c(c1)[C@H]1[C@H](CCN1C(=O)C1CCCCC1)[C@@H](CO)N2
inactive: [1] | [2] | [3] | [4] | [5] | [6]

Cc1ccc(S(=O)(=O)Nc2ccc3c(c2)C(=O)N([C@H](C)CO)C[C@H](C)[C@@H](CN(C)S(=O)(=O)c2ccc(Cl)cc2)OCCCC[C@H](C)O3)cc1
inactive: [1] | [2] | [3] | [4] | [5] | [6]

C[C@@H]1CN([C@H](C)CO)C(=O)c2cccc(NC(=O)Nc3cccc4ccccc34)c2O[C@@H]1CN(C)S(=O)(=O)c1ccc(Cl)cc1
inactive: [1] | [2] | [3] | [4] | [5] | [6] | [7]

C[C@H]1CN([C@@H](C)CO)S(=O)(=O)c2ccc(C#Cc3ccncc3)cc2O[C@H]1CN(C)C(=O)C1CCCCC1
inactive: [1] | [2] | [3] | [4] | [5] | [6] | [7]

Cc1ccc(S(=O)(=O)N(C)C[C@H]2Oc3cc(C#Cc4ccncc4)ccc3S(=O)(=O)N([C@H](C)CO)C[C@H]2C)cc1
inactive: [1] | [2] | [3] | [4] | [5] | [6] | [7]

Cc1ccccc1-c1ccc2c(c1)O[C@H](CN(C)C(=O)Nc1ccc(C(F)(F)F)cc1)[C@@H](C)CN([C@H](C)CO)S2(=O)=O
inactive: [1] | [2] | [3] | [4] | [5] | [6] | [7]

C[C@@H]1CN([C@H](C)CO)C(=O)c2cc(NC(=O)Nc3ccccc3)ccc2O[C@@H](C)CCCCO[C@@H]1CN(C)CC1CCCCC1
inactive: [1] | [2] | [3] | [4] | [5] | [6] | [7]

C[C@@H](O)C#Cc1ccc2c(c1)O[C@H](CN(C)Cc1ccc(-c3ccccc3)cc1)[C@@H](C)CN([C@@H](C)CO)S2(=O)=O
inactive: [1] | [2] | [3] | [4] | [5] | [6] | [7]

C[C@@H]1CCCCO[C@H](CN(C)CC2CCCCC2)[C@H](C)CN([C@@H](C)CO)C(=O)c2cc(NC(=O)Nc3ccccc3)ccc2O1
inactive: [1] | [2] | [3] | [4] | [5] | [6] | [7]

C[C@@H]1CN([C@H](C)CO)C(=O)c2cc(NC(=O)Cc3ccccc3)ccc2O[C@@H](C)CCCCO[C@@H]1CN(C)Cc1ccc(C(F)(F)F)cc1
inactive: [1] | [2] | [3] | [4] | [5] | [6] | [7]

COc1ccc(CN(C)C[C@@H]2OCCCC[C@H](C)Oc3ccc(NC(=O)Nc4ccc(C(F)(F)F)cc4)cc3C(=O)N([C@H](C)CO)C[C@@H]2C)cc1
inactive: [1] | [2] | [3] | [4] | [5] | [6] | [7] | [8]

C[C@@H]1CN([C@H](C)CO)C(=O)c2cc(NC(=O)Nc3ccc(C(F)(F)F)cc3)ccc2O[C@@H](C)CCCCO[C@H]1CN(C)C(=O)NC1CCCCC1
inactive: [1] | [2] | [3] | [4] | [5] | [6] | [7]

COc1cccc(S(=O)(=O)N2CCCCN3[C@@H](CO)[C@@H](c4ccc(C#CCC(C)C)cc4)[C@@H]3C2)c1
inactive: [1] | [2] | [3] | [4] | [5] | [6] | [7] | [8]

COc1ccc(S(=O)(=O)Nc2ccc3c(c2)CC(=O)N([C@@H](C)CO)C[C@@H](C)[C@H](CN(C)Cc2ccc(C(F)(F)F)cc2)O3)cc1
inactive: [1] | [2] | [3] | [4] | [5] | [6] | [7]

COc1ccc2c3c(n(C)c2c1)[C@@H](CO)N(C(=O)Nc1ccc(F)cc1)CC31CCN(S(=O)(=O)c2cccc(C)c2)CC1
inactive: [1] | [2] | [3] | [4] | [5] | [6] | [7] | [8]

C[C@@H]1CCCCO[C@H](CN(C)Cc2ccc(C(F)(F)F)cc2)[C@H](C)CN([C@@H](C)CO)C(=O)c2cc(NS(=O)(=O)c3ccc(Cl)cc3)ccc2O1
inactive: [1] | [2] | [3] | [4] | [5] | [6] | [7]

C[C@@H]1CCCCO[C@@H](CN(C)C(=O)Nc2ccc(C(F)(F)F)cc2)[C@H](C)CN([C@H](C)CO)C(=O)c2cc(NS(=O)(=O)c3ccc(F)cc3)ccc2O1
inactive: [1] | [2] | [3] | [4] | [5] | [6] | [7]

CC(C)CC1NC(=S)N(Cc2ccccc2)C1=O (stereo not given)
inactive: [1] | [2] | [3] | [4] | [5] | [6] | [7]

C[C@@H]1CN([C@H](C)CO)C(=O)c2cc(NC(=O)Nc3ccc(F)cc3)ccc2O[C@@H](C)CCCCO[C@H]1CN(C)C(=O)Nc1ccc(C(F)(F)F)cc1
inactive: [1] | [2] | [3] | [4] | [5] | [6] | [7]

CC(C)CC#Cc1ccc2c(c1)O[C@H](CN(C)S(=O)(=O)c1ccc(F)cc1)[C@@H](C)CN([C@@H](C)CO)S2(=O)=O
inactive: [1] | [2] | [3] | [4] | [5] | [6] | [7]

CC(C)NC(=O)N(C)C[C@H]1OCCCC[C@@H](C)Oc2ccc(NC(=O)Nc3ccc(C(F)(F)F)cc3)cc2C(=O)N([C@@H](C)CO)C[C@H]1C
inactive: [1] | [2] | [3] | [4] | [5] | [6] | [7]

C[C@H](CO)N1C[C@H](C)[C@@H](CN(C)S(=O)(=O)c2cccc(F)c2)OCc2ccccc2-c2c(n(C)c3ccccc23)C1=O
inactive: [1] | [2] | [3] | [4] | [5] | [6] | [7]

O=C(Nc1ccc(C(F)(F)F)cc1)Nc1ccc2c(c1)[C@H]1C[C@@H](CC(=O)N3CCc4ccccc4C3)O[C@@H](CO)[C@H]1O2
inactive: [1] | [2] | [3] | [4] | [5] | [6] | [7]

C[C@@H]1CN([C@H](C)CO)C(=O)c2cc(NC(=O)Nc3ccc(F)cc3)ccc2O[C@@H](C)CCCCO[C@@H]1CN(C)Cc1ccc(Cl)c(Cl)c1
inactive: [1] | [2] | [3] | [4] | [5] | [6] | [7]

C[C@@H]1CN([C@H](C)CO)C(=O)c2cc(NC(=O)Nc3cccc4ccccc34)ccc2O[C@@H]1CN(C)C(=O)Nc1cccc2ccccc12
inactive: [1] | [2] | [3] | [4] | [5] | [6] | [7]

C[C@H]1CN([C@@H](C)CO)C(=O)Cc2cc(NC(=O)NC3CCCCC3)ccc2O[C@H]1CN(C)Cc1ccc(-c2ccccc2)cc1
inactive: [1] | [2] | [3] | [4] | [5] | [6] | [7]

C[C@@H]1CCCCO[C@H](CN(C)Cc2ccc(C(F)(F)F)cc2)[C@H](C)CN([C@H](C)CO)C(=O)c2cc(NC(=O)c3ccccc3)ccc2O1
inactive: [1] | [2] | [3] | [4] | [5] | [6] | [7]

C[C@@H]1CN([C@H](C)CO)C(=O)c2cc(NC(=O)c3ccccc3)ccc2O[C@@H](C)CCCCO[C@@H]1CN(C)Cc1ccc(C(F)(F)F)cc1
inactive: [1] | [2] | [3] | [4] | [5] | [6] | [7]

Cc1ccc(S(=O)(=O)Nc2ccc3c(c2)C(=O)N([C@H](C)CO)C[C@@H](C)[C@H](CN(C)C(=O)Nc2cccc4ccccc24)OCCCC[C@@H](C)O3)cc1
inactive: [1] | [2] | [3] | [4] | [5] | [6] | [7]

COc1ccc2c3c([nH]c2c1)[C@H](CO)N(C(=O)Nc1cccc(F)c1)CC31CCN(S(=O)(=O)c2cccc(C)c2)CC1
inactive: [1] | [2] | [3] | [4] | [5] | [6] | [7]

C[C@@H]1CN([C@H](C)CO)C(=O)c2cccc(NC(=O)Nc3cccc4ccccc34)c2O[C@H]1CN(C)C(=O)Nc1ccc(C(F)(F)F)cc1
inactive: [1] | [2] | [3] | [4] | [5] | [6] | [7] | [8]

COc1cccc(C#Cc2ccc3c(c2)O[C@@H](CN(C)C(=O)c2ccccn2)[C@H](C)CN([C@@H](C)CO)S3(=O)=O)c1
inactive: [1] | [2] | [3] | [4] | [5] | [6] | [7]

C[C@@H]1CN([C@H](C)CO)C(=O)c2cc(NC(=O)Nc3ccccc3)ccc2O[C@@H](C)CCCCO[C@H]1CN(C)C(=O)Nc1ccc(C(F)(F)F)cc1
inactive: [1] | [2] | [3] | [4] | [5] | [6] | [7]

C[C@@H]1CCCCO[C@@H](CN(C)S(=O)(=O)c2ccc(F)cc2)[C@H](C)CN([C@H](C)CO)C(=O)c2cc(NS(=O)(=O)c3ccc(Cl)cc3)ccc2O1
inactive: [1] | [2] | [3] | [4] | [5] | [6] | [7]
